What was measured:
Format in all cases: functional
[1] = test system: Plasmodium falciparum; assay: GSK_TCMDC: Inhibition of Plasmodium falciparum 3D7 in whole red blood cells, using parasite LDH activity as an index of growth. Test compounds present at 2uM
[2] = test system: Plasmodium falciparum; assay: GSK_TCMDC: Inhibition of Plasmodium falciparum Dd2 in whole red blood cells, using parasite LDH activity as an index of growth. Test compounds present at 2uM
[3] = test system: HepG2; assay: GSK_TCMDC: Percent inhibition of human HepG2 cell line. Test compounds present at 10uM.

SMILES	Inhibition [1] [%]	Inhibition [2] [%]	Inhibition [3] [%]
CN1Cc2ccc(NS(=O)(=O)c3ccc(-c4ccoc4)cc3)cc2C1.Cl	97	2	0
Cc1nn(-c2ccccc2)nc1C(=O)N(Cc1ccc(-c2ccc(CNCCc3ccc(S(C)(=O)=O)cc3)cn2)cc1)C(C)CN(C)C.O=C(O)C(F)(F)F (centres undefined)	100	87	25
Cc1cc(F)ccc1[C@H]1C[C@H](N2CCOCC2)CCN1C(=O)N(C)[C@@H](C)c1cc(C(F)(F)F)cc(C(F)(F)F)c1.Cl	100	99	4
Cl.c1cc(COc2ccc(C3=NCCN3)cc2)nc(COc2ccc(C3=NCCN3)cc2)c1	100	98	8
COc1ccccc1C1CCN(C2CCC(NC(=O)c3cc4cc(C(C)C)ccc4[nH]3)CC2)CC1 (centres undefined)	100	98	100
O=C(O)C(F)(F)F.c1cc(-c2ccc(CNC3CC3)cc2)cc(-c2nc3ccccc3[nH]2)c1	96	8	17
COc1cc(Nc2nccc(N3CCC(NC(=O)Nc4cccc(C(C)=O)c4)C3)n2)cc(OC)c1OC (centres undefined)	91	34	8
COc1ccc2nccc([C@@H](O)CN3CCC(NCCOc4ccccc4C#N)CC3)c2c1.O=C(O)C(=O)O	100	99	10
COc1ccc(Nc2nc(NN=Cc3cc(Br)c(O)cc3O)nc(Nc3ccc([N+](=O)[O-])cc3)n2)cc1	97	23	30
Cc1cccc2nc(-c3ccc(-c4ccc(CN5CCN(CCC#N)CC5)cc4)cc3)[nH]c12.O=C(O)C(F)(F)F	91	27	48
O=C(O)C(F)(F)F.c1ccc(CN2CCC(NCc3ccc(-c4cccc(CNC5CCCC5)c4)cc3)CC2)cc1	100	100	55
CN1CCN(Cc2cccc(-c3cc4nccc(Nc5ccc(Oc6ccccc6)cc5)c4cc3Cl)c2)CC1	100	96	10
COc1ccc(NS(=O)(=O)c2ccccc2Br)cc1N1CCN(C)CC1.Cl	94	3	2
NCC1CCCN1Cc1cccc(-c2cccc(-c3nc4cc(F)ccc4[nH]3)c2)c1.O=C(O)C(F)(F)F (centres undefined)	100	65	10
COc1ccc(NC(=O)[C@H](Cc2ccccc2)Nc2cc(C)nc(NCCN3CCCC3)n2)cc1.O=C(O)C(F)(F)F	97	3	15
Nc1c(-c2ccc(C(=O)NCCNCc3ccccc3)cc2)cnn1-c1ccc(C(F)(F)F)cc1.O=C(O)C(F)(F)F	85	2	23
COCCNCc1ccc(-c2ccc3c(Nc4ccc(Cl)cc4F)ccnc3c2)o1	100	100	15
CN(C)CCOc1ccc(-c2cc(-c3ccc(Cl)c(O)c3)c(-c3ccncc3)[nH]2)cc1.Cl	98	92	54
Cc1nc2ccc3ccc(CNc4ccc(C#N)cc4)cc3c2c(=O)[nH]1	84	56	55
CCn1c(-c2nonc2N)nc2c(-c3cccc(NC(=O)Nc4cccc(OC)c4)c3)ncc(OCCCN)c21.O=C(O)C(F)(F)F	92	69	1

SMILES	Inhibition [1] [%]	Inhibition [2] [%]	Inhibition [3] [%]
Cc1cccc2nc(-c3cccc(-c4ccc(NC(=O)Nc5ccc6c(c5)OCO6)cc4)c3)[nH]c12	100	86	80
CC(=O)c1cccc(NC(=O)NC2CCN(CCCCCNC(=O)/C=C/c3ccc(Cl)c(Cl)c3)CC2)c1	94	1	7
O=C(Nc1ccc2nc3n(c(=O)c2c1)CCCCC3)C(=O)N1CCN(c2ccc(F)cc2)CC1	93	86	10
CC(C)(C)c1cc(C(=O)N2CCN(c3cnccn3)CC2)n(Cc2ccccc2)n1	92	33	0
Cc1cccc2nc(-c3cccc(-c4cccc(CNCC5CCCO5)c4)c3)[nH]c12.O=C(O)C(F)(F)F (centres undefined)	100	99	26
CCc1ccccc1N1CCN(CCCC(=O)c2ccc(NC(=O)c3cc(Cl)cc(Cl)c3)cc2)CC1	99	46	16
CN(C)CCCn1c(N)c(-c2nc3ccccc3[nH]2)c2nc(C#N)c(C#N)nc21	100	100	100
Cn1nccc1C(=O)NCCNCc1ccc(-c2ccc(-c3nc4ccccc4[nH]3)s2)cc1.O=C(O)C(F)(F)F	100	97	23
Nc1nc2c(ncn2OC[C@H](CO)OCP(=O)(O)O)c(=O)[nH]1	94	61	5
c1ccc(-c2cc(NCc3cccc4ccccc34)c3[nH]ncc3n2)cc1	93	5	7
COc1ccc(C(=O)Nc2cc(Br)c3c(c2)CNCC3)cc1C(F)(F)F.Cl	90	4	13
Cc1cccc(C(=O)Nc2ccc(N3CCCN(Cc4cccc(O)c4)CC3)cc2)c1.O=C(O)C(F)(F)F	92	44	2
O=C(Nc1cc(C(F)(F)F)ccc1Cl)c1ccc(Cn2cc(Br)cn2)cc1	91	67	24
O=C(/C=C/c1ccc(Cl)c(Cl)c1)NCCCCCN1CCC(c2n[nH]c(-c3ccccc3)c2Br)CC1	95	23	100
CC1(C)CCNc2cc(NC(=O)c3ccc(-c4ncccc4C(F)(F)F)cc3)ccc21.Cl	97	86	7
Cc1cccc2nc(-c3ccc(-c4ccc(CNCC5CCCO5)cc4)s3)[nH]c12.O=C(O)C(F)(F)F (centres undefined)	100	96	11
CN(C)c1ccc(NC(=O)Nc2ccnc3ccc(Br)cc23)cc1.Cl	91	21	0
O=C(O)c1ccc(-c2cnc3ccc(NC4CCC(O)CC4)nn23)cc1 (centres undefined)	98	90	9
Cc1ccc(O)cc1Nc1ccnc2cc(-c3csc(CN(C)CCN(C)C)n3)ccc12	100	80	3
Oc1cc2c(cc1CN1CCN(Cc3ccccc3F)CC1)CCC2	98	94	2

SMILES	Inhibition [1] [%]	Inhibition [2] [%]	Inhibition [3] [%]
CCc1ccc(C(=O)NC(=O)c2ccccc2O)cc1	95	84	0
O=C(NCc1ccc(Cl)c(Cl)c1)c1ccc(-c2nc3cc(F)c(F)cc3[nH]2)cc1	81	12	0
CC(C)(C)N1CCC(N(Cc2ccc(-c3ccc(C(F)(F)F)cc3)cc2)C(=O)Cn2c(CCc3cccc(F)c3F)cc(=O)c3cccnc32)CC1.O=C(O)C(O)C(O)C(=O)O	100	63	100
CC(=O)c1ccc(Nc2c(C(N)=O)cnc3cc(-c4c(C)noc4C)ccc23)cc1	99	44	0
O=C(NCc1ccc(F)cc1)c1cc(Br)cc(N2CCN(c3ccncc3)CC2)c1.O=C(O)C(F)(F)F	80	59	36
O=C(/C=C/c1ccc(Cl)c(Cl)c1)N1CCC(CCN2CCc3[nH]c4ccccc4c3C2)CC1.O=C(O)C(F)(F)F	96	0	22
N=C(N)NC(=O)Nc1cc(Cl)c(Cl)c(C(F)(F)F)c1	100	99	6
Cc1nnc(Sc2ncnc3scc(-c4ccc(F)cc4)c23)s1	99	50	13
CN(C)C(=O)c1ccc(CN(Cc2ccc3c(c2)OCCO3)Cc2ccc3c(c2)OCO3)cc1	89	95	0
O=C(c1ccc(O)c(-c2cc(Cl)cc(Cl)c2)c1)N1CCCC1	90	57	3
CC1(C)C2C=C(CN3CCC(NC(=O)Nc4ccc(Cl)c(Cl)c4)CC3)C1CC2 (centres undefined)	100	33	28
COc1ccc(-c2ccc(CNCc3ccsc3)cc2)cc1S(=O)(=O)NCCN1CCCC1.O=C(O)C(F)(F)F	94	30	22
CN(C)c1ccc(CN2CCC(NC(=O)c3ccc(-c4ccccc4Cl)s3)CC2)cc1.O=C(O)C(F)(F)F	82	27	35
CCCC(C)C(=O)N1CCOC(COCc2cccc(C(F)(F)F)c2)(c2ccc(Cl)cc2)C1 (centres undefined)	97	91	2
COc1ccccc1C1CCN(Cc2csc(NC(=O)c3ccc(-c4ccc(C(F)(F)F)cc4)cc3)n2)CC1	85	23	62
O=C(/C=C/c1ccc(Br)cc1)NCCCCCN1CCC(c2c[nH]c3ccccc23)CC1	99	19	73
O=C(Nc1ccc(C(F)(F)F)cc1)c1ccc(NCCCN2CCCCCC2)c([N+](=O)[O-])c1	100	98	42
O=C1NC(=O)C(c2ccc(Cl)cc2)=C1Nc1cccc(S(=O)(=O)C(F)(F)F)c1	99	51	1
